The text below walks through data of the supplement of paper PMC9177965.

Values joined by “and” are separate entries in the source; they are usually repeats but may differ in a detail not shown here. Equal entries are not always repeated.

Assay [1] concerns HT29 RNF43 G659fs (RNF43 659mut, CRISPR-edited). The assay can be described thus: cell viability activity relative to DMSO (negative = inhibition); higher = more viable cells (less growth inhibition). The following applies: 5 µM; 96 h. As to the method:
(§1)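 Broad Repurposing Library primary screen at a single dose of 5 uM. HT29 sg-Ctrl and HT29 RNF43 G659fs CRISPR-edited isogenic cells were seeded at 2500 cells/well in 384-well plates in duplicate and treated for 96 h. Viability was read by CellTiter-Glo and reported as % activity relative to DMSO, with MG132 as the positive control (negative = growth inhibition).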

The test system of assay [2] is HT29 sg-Ctrl (RNF43 wildtype). The description is as above. The following applies: 5 µM; 96 h. As to the method: as §1

Consider `CCS(=O)(=O)Nc1ccc2[nH]c(O)c(C(=Nc3ccc(CN4CCCCC4)cc3)c3ccccc3)c2c1`, for which the cell viability activity in assay [1] was -77.1%; in assay [2], -75.4%.

In the case of `C=CCn1c(=O)c2cnc(Nc3ccc(N4CCN(C)CC4)cc3)nc2n1-c1cccc(C(C)(C)O)n1`, the cell viability activity in assay [1] was -74.4%; in assay [2] it was -81%.

For `Cc1cc(Nc2cc(N3CCN(C)CC3)nc(/C=C/c3ccccc3)n2)n[nH]1`, the figures for the cell viability activity in assay [1] and in assay [2] were -74.6% and -75.7%, respectively.

In the case of `COC[C@H](C)NC1CCC(Nc2cc(-c3cccc(NCC4(C#N)CCOCC4)n3)c(Cl)cn2)CC1` (stereo partly specified), the cell viability activity in assay [1] is -67.4%; in assay [2], -89.4%.

Turning to `C[C@@H](Oc1cc(-n2cnc3ccc(CN4CCN(C)CC4)cc32)sc1C(N)=O)c1ccccc1C(F)(F)F`, the cell viability activity in assay [1] is -89.5%; in assay [2], -76.1%.

Regarding `CCCCCCCC[N+](C)(C)Cc1ccccc1`, the cell viability activity in assay [1] is -22.5%; in assay [2] it was -16.8%.

Turning to `Cc1ccc(C)c(OCCCC(C)(C)C(=O)O)c1`, the cell viability activity in assay [1] is -30%; in assay [2], -39.7%.

In the case of `CC(C)NC(=O)N1CC[C@H](NC2=Nc3cc(F)ccc3N(CC(F)F)c3ccc(Cl)cc32)C1`, the cell viability activity was -49.3% in assay [1] and -50.8% in assay [2].

For the molecule `c1ccc(CNc2nc(NCc3ccccc3)c3ccccc3n2)cc1`, the values for the cell viability activity in assay [1] and in assay [2] were -22% and -41%, respectively.

On to `O=C(O)c1ccc[n+]([O-])c1`, for which the results for the cell viability activity in assay [1] and in assay [2] were -66% and -67.1%, respectively.

For `Cc1cc(-c2cc(O)ccc2Cl)cc2nnc(Nc3ccc(OCCN4CCCC4)cc3)nc12`, the cell viability activity in assay [1] was -41.1%; in assay [2], -76.9%.

In the case of `NC(=O)c1cnc(N[C@@H]2CCCC[C@@H]2N)nc1Nc1cccc(-n2nccn2)c1`, the cell viability activity in assay [1] was -35.6% and -40.3%; in assay [2], -34.2% and -41.6%.

`CN[C@@H](C)C(=O)N[C@H](C(=O)N1CCC[C@H]1C(=O)N[C@H]1c2ccccc2C[C@H]1OCC#CC#CCO[C@@H]1Cc2ccccc2[C@@H]1NC(=O)[C@@H]1CCCN1C(=O)[C@@H](NC(=O)[C@H](C)NC)C1CCCCC1)C1CCCCC1`: the cell viability activity was -58.1% in assay [1] and -77.2% in assay [2].

In the case of `CCN1CCN(Cc2ccc(Nc3ncc(F)c(-c4cc(F)c5nc(C)n(C(C)C)c5c4)n3)nc2)CC1`, the cell viability activity is -49.8% in assay [1] and -44.9% in assay [2].

Take `COc1cc(NC(=O)Nc2cccc(CNC(=O)O[C@H]3CCOC3)c2)ccc1-c1cnco1`: the cell viability activity in assay [1] is -41.5%; in assay [2], -23.6%.

Consider `COC(=O)Nc1ccc(-c2nc(N3CCOCC3)c3cnn(C4CCN(Cc5cccnc5)CC4)c3n2)cc1`, for which the cell viability activity in assay [1] is -55.8%; in assay [2] it was -48.1%.

For `COc1ccc(C[C@H](NC(=O)[C@H](C)NC(=O)CN2CCOCC2)C(=O)N[C@@H](Cc2ccccc2)C(=O)[C@@]2(C)CO2)cc1`, the cell viability activity in assay [1] was -95.4%; in assay [2], -94.4%.

Regarding `C1=N/C2=N/c3ccc(OCCN4CCCC4)c(c3)COC/C=C/COCc3cccc(c3)C(=C1)N2`, the figures for the cell viability activity in assay [1] and in assay [2] were -41.5% and -31.8%, respectively.

For the molecule `O=C(O)/C=C/c1ccc(O)c(O)c1`, the cell viability activity in assay [1] is -66.6%; in assay [2], -80.2%.

Turning to `O=C1c2c(O)ccc(O)c2C(=O)c2c(NCCNCCO)ccc(NCCNCCO)c21`, the cell viability activity was -100% in assay [1] and -99.7% in assay [2].

As to `CC(=O)c1cc2c(o1)C(=O)c1ccccc1C2=O`, the cell viability activity in assay [1] is -97.1%; in assay [2], -96.4%.

In the case of `NC(=NC1C2CC3CC(C2)CC1C3)Nc1ccc(I)cc1` (stereo unspecified), the cell viability activity in assay [1] is -49.5%; in assay [2] it was -69.8%.

`O=C1C(Cl)=C(NCCN2CCOCC2)C(=O)c2ncccc21`: the cell viability activity in assay [1] is -46.3%; in assay [2], -94.7%.

For the molecule `COc1cc(/C=C/C(=O)CC(=O)/C=C/c2ccc(O)c(OC)c2)ccc1O`, the cell viability activity in assay [1] was -87.7%; in assay [2], -84.2%.

For `CC(C)c1ccc(NC(=O)Cn2cnc3c2c(=O)n(C)c(=O)n3C)cc1`, the cell viability activity in assay [1] is -55.3%; in assay [2] it was -23.8%.

For the molecule `c1cc(-c2cnn3cc(-c4ccc(N5CCNCC5)cc4)cnc23)c2cccnc2c1`, the cell viability activity in assay [1] is -97.7%; in assay [2] it was -96.2%.

Consider `CC(C)(O)C(=O)N1CCN(c2ccc(C(F)(F)F)c(C3=C(c4c[nH]c5ccccc45)C(=O)NC3=O)c2)CC1`, for which the cell viability activity is -43.1% in assay [1] and -32.7% in assay [2].

`CN(C)C(=O)CCSC(SCCC(=O)O)c1cccc(/C=C/c2ccc3ccc(Cl)cc3n2)c1` (stereo unspecified): the cell viability activity was -22.6% in assay [1] and 5.04% in assay [2].

Turning to `CC[C@@H]1C(=O)N(C)c2cnc(Nc3ccc(C(=O)NC4CCN(C)CC4)cc3OC)nc2N1C1CCCC1`, the cell viability activity in assay [1] was -83.2%; in assay [2], -90.4%.

Consider `CC(=O)O[C@H]1C(=O)[C@@]2(C)[C@H]([C@H](OC(=O)c3ccccc3)[C@]3(O)C[C@H](OC(=O)[C@H](O)[C@@H](NC(=O)c4ccccc4)c4ccccc4)C(C)=C1C3(C)C)[C@]1(OC(C)=O)CO[C@@H]1C[C@@H]2O`, for which the cell viability activity in assay [1] was -58.4% and -50%; in assay [2], -54.2% and -52.9%.

As for `COc1cc(C(=O)NC2CCN(C)CC2)c(F)cc1Nc1ncc2c(n1)N(C1CCCC1)CC(F)(F)C(=O)N2C`, the cell viability activity in assay [1] is -65.9%; in assay [2], -68.1%.

Regarding `COc1cc(OC)c(/C=C/S(=O)(=O)Cc2ccc(OC)c(OP(=O)(O)O)c2)c(OC)c1`, the cell viability activity in assay [1] is -26.7%; in assay [2], -12.1%.

With `CN(C)Cc1ccc(S(=O)(=O)n2ccc(/C=C/C(=O)NO)c2)cc1`, the cell viability activity in assay [1] was -72.5%; in assay [2], -64.6%.

`OCCn1cc(-c2ccc3c(c2)CC/C3=N\O)c(-c2ccncc2)n1`: the cell viability activity was -29.3% in assay [1] and -39.2% in assay [2].

As to `N[C@@H](Cn1ccc(=O)n(Cc2ccccc2C(=O)O)c1=O)C(=O)O`, the cell viability activity in assay [1] was -36.8%; in assay [2], -34.1%.

As for `COC(=O)Nc1nc2cc(C(=O)c3ccccc3)ccc2[nH]1`, the cell viability activity in assay [1] was -58.1%; in assay [2] it was -51.4%.

As for `CCN(CC)CCNc1ccc(CO)c2sc3ccccc3c(=O)c12`, the cell viability activity in assay [1] was -23.1%; in assay [2], -27.7%.

As for `O=C(c1c(F)ccc(NS(=O)(=O)N2CC[C@@H](F)C2)c1F)c1c[nH]c2ncc(-c3cnc(C4CC4)nc3)cc12`, the figures for the cell viability activity in assay [1] and in assay [2] were -66.1% and -69%, respectively.
